Reference: PubChem BioAssay AID1347426 (Functional Genomics Laboratory (NCATS/FGL), 2020)
In all, about 31,000 sequences went through this assay and about 1,400 (4.5%) were called active. This is one part of a sample in which actives are shown more often than they occur.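 How the source made its calls: active means median seed-adjusted z-score above 1 or below -1; inactive means the rest.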

assay: Novel Modifiers of Survival Motor Neuron (SMN) Protein: Gene Identification via Genome-wide siRNA Screen; settings: HEK293T SMN2-luciferase reporter, siRNA knockdown, 72 h; actives lie on both sides;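 further: luminescence tracks full-length SMN protein made from the SMN2 reporter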
Outline: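 Luciferase signal, proportional to full-length SMN made from an SMN2 cDNA reporter in stable HEK293T cells, was read 72 h after siRNA reverse transfection. Values were expressed as MAD scores after non-targeting-control normalization and log10 conversion; seed analysis flagged off-targets.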

Sequence	median seed-adjusted z-score
GAGUUUAAUCUGAUUGAUATT against MOBKL1B	0.31 (inactive)
GGCUAUGUGCGGGAGUAUATT against PI4KA	0 (inactive)
GGGUCUUACUGAUUCCACATT against A4GNT	0.213 (inactive)
CUCAAGAACUGUCAAGUAATT against GSK3B	-0.952 (inactive)
CAUAGACUCUUACACCACATT against SC4MOL	-0.0194 (inactive)
GACCUGAAUUGUAUCAUCATT against MAPK3	-0.573 (inactive)
GAAAUGACCUUAUUAGUCATT against RYK	-0.446 (inactive)
GAAUCAUAAUCGCUCCUUUTT against SPRR1A	-0.0536 (inactive)
GCCUAUUCCUUCAAGUAUUTT against SUPT6H	-2.54 (active)
CAAACUUAAAGGUCAGAAATT against WHSC1	1.17 (active)
GGAUAUAACGAGAAUGUCUTT against MED27	-1.62 (active)
ACUCAGUGGAGGUCACCAATT against EIF3F	-0.0214 (inactive)
GGUUCUUCCCGUUGUCUUUTT against TOMM22	0.486 (inactive)
CAAUACGAUUGGGACAUUATT against UXS1	0.25 (inactive)
CGAUUGCCCAUCAUCCUGATT against HAO2	0.039 (inactive)
CGACAUAACUAUGUUCGGATT against ETF1	-1.12 (active)
CGAAGACACGUAGCCCUAATT against PUS3	0.584 (inactive)
GAAUAGAGGAUAUCCUUGATT against KYNU	0.00735 (inactive)
GGACAUACACUGAGAGUCATT against PDLIM2	0.267 (inactive)
CUAAGAGACUAAAUGCAAATT against SUCLG2	-0.619 (inactive)
ACAGCGCUCUCAAUCCCUUTT against GPR150	-0.129 (inactive)
GCAUUUGAGCAUGAAAAUATT against VPS29	-0.408 (inactive)
CCAUCAAACUUGCAUCCCUTT against ISX	1.99 (active)
CCGCUAAUGUUCAAGGACATT against UNC5B	-0.0207 (inactive)
GGCAUUGCUUAAUGAUAUATT against SF3B1	-3.65 (active)
GCAAUAUGUUUAUCCAUAATT against CSE1L	0.425 (inactive)
GCGUGUUCCCAAUAGUGUATT against OGT	0.411 (inactive)
CCCUGUUAUGUCAAGCUUATT against SYNPR	0.257 (inactive)
GCACGGAAAUUCUACAAGATT against ABCA4	-1.09 (active)
CGAUUAGUGUCAAAGGCUUTT against MMP7	0.0315 (inactive)
